IL-1B inflam inh: inflammasome signaling inhibition, IL-1 beta readout; activity change, % at 57.5 µM; 360,000 compounds, 4.7% hits; THP-1 LPS/ATP IL-1B secretion, AlphaLISA, 16 h; hits give low values; AID 743279; in the data active = activity change below about -50%; inconclusive = mostly about -30% to -49%
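Secreted IL-1B measured by AlphaLISA bead assay after 16 h compound exposure of THP-1 cells; compounds (final up to 57.5 uM) added 1 h before LPS (250 ng/mL) and ATP (1.25 mM) stimulation; lower signal means less secretion.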
RORg inh: inhibitors of mouse ROR gamma transcriptional activity; P51450; Drosophila S2 Gal4-RORgamma UAS-luciferase reporter, 20 h; Potency, µM (highest dose often 53.6 µM), usual class: inhibitors; 310,000 compounds, 5.4% hits; also: nearly all actives have a fitted effect of over 60% in size
Target sequence (P51450 whole entry, looked up, the tested form may be a part): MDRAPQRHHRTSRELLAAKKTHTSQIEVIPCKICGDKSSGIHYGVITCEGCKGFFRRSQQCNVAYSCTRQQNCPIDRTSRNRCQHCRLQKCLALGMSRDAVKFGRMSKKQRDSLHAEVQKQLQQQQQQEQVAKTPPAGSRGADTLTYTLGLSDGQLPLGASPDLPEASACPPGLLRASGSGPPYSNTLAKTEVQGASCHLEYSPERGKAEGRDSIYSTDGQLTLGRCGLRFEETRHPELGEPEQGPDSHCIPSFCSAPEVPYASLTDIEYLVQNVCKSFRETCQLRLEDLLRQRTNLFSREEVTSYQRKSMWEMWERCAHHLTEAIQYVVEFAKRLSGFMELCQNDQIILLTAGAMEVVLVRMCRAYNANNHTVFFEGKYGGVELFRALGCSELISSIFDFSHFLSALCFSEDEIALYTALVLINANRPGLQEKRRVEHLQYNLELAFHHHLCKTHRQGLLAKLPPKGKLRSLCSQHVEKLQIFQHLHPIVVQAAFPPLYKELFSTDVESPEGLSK
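ROR gamma transcriptional activity was tracked as Gal4-UAS luciferase output in stably transfected Drosophila Schneider cells, with compound added 1 hr before 700 uM copper sulfate induction and a 20 hr ambient-temperature incubation.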
LDHA inh: LDHA (human) enzyme inhibition | purified LDHA, NADH/diaphorase-resazurin fluorescence; hits give low values | activity change, % (values are at about 110 or 230 µM) | 480,000 compounds, 0.15% hits | AID 1347041; in the data active = activity change below about -30%; inconclusive = mostly about -25% to -30%
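Enzyme activity of human lactate dehydrogenase 5 (2 nM; 0.06 mM NADH, 0.2 mM pyruvate, 5 min, RT) is measured via a resazurin/diaphorase fluorescence readout of residual NADH.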
DT40 TDP1 no CPT: qHTS for Inhibitors of human tyrosyl-DNA phosphodiesterase 1 (TDP1): qHTS in cells in absence of CPT; Potency, µM (series often up to 46.2 µM), hits mostly inhibitors; AID 686978, 2013; 420,000 compounds, 15% hits; DT40 Tdp1-/- hTDP1 cells, no CPT, ATP luminescence, 48 h; also: nearly all actives have a fitted effect of over 55% in size
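Stably hTDP1-transfected Tdp1-null chicken DT40 cells were treated with library compounds minus camptothecin and grown for at least 48 hr at 37 °C, after which cellular ATP was quantified by luminescence.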
TDP1 cell CPT: growth inhibition of DT40 Tdp1-/-;hTDP1 cells with camptothecin (screen for TDP1 inhibitors) | chicken DT40 Tdp1-/-;hTDP1 cells + 20 nM CPT, ATP luminescence, 48 h | Potency, µM (series often up to 46.2 µM), usual class: inhibitors | 420,000 compounds, 12% hits | AID 686979; also: nearly all actives have a fitted effect of over 55% in size
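Chicken DT40 Tdp1-/- cells complemented with human TDP1, 400 cells/well, exposed to compounds plus 20 nM camptothecin for at least 48 h at 37 C; viability read as ATP content by CellTiter-Glo luminescence.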
VP16 counter: inhibits Gal4-VP16 luciferase reporter, ROR gamma counter-screen | Drosophila S2 Gal4-VP16 UAS-luciferase, luminescence, 20 h | Potency, µM (doses to about 53.6 µM), most hits filed as inhibitors | 310,000 compounds, 3.5% hits | AID 2546;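 also: Gal4-VP16 expression switched on by copper sulfate through the metallothionein promoter; nearly all actives have a fitted effect of over 50% in size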
Numbers stand for hits; n = inactive; u = inconclusive; x = not tested or not shown; [ ] = remark or other dose. A selection: hits, their analogues and other compounds. The true share with any hit is near 18%. Unless noted, calls follow the shape of the dose curve; as a rule, active = well fitted curve in the direction sought with a large enough effect; inconclusive = small, poorly fitted or top-dose-only effect, or another doubt; inactive = no such curve, though single readings can be large; an effect the other way counts as inactive or inconclusive.

SMILES | IL-1B inflam inh | RORg inh | LDHA inh | DT40 TDP1 no CPT | TDP1 cell CPT | VP16 counter
Cc1nc(C)c(-c2ccc(SCC(=O)Nc3cccc(Cl)c3)nn2)s1 | n | n | n | u | 26µM | u
Cc1ccc2nc(-c3ccc(Cl)c(NC(=O)c4cc([N+](=O)[O-])ccc4N4CCOCC4)c3)oc2c1 | x | x | n | x | x | x
CC(C)CNC(=O)C(=O)NC1CCCC1 | n | x | n | n | n | x
O=C(Nc1nnc(C2=COCCO2)o1)C1CCCCC1 | n | n | n | n | n | n
Cc1ccc(S(=O)(=O)Nc2nc3ccccc3nc2NC2CCCCC2)cc1 | x | x | n | x | x | x
CCOC(=O)Cn1c(=O)n2nc(Cc3ccccc3)nc2c2c3c(sc21)COC(C)(C)C3 | x | x | n | x | x | x
CCOC(=O)c1c(NC(C)=O)sc2c(OCC(O)CN(CC)CC)c(Br)ccc12 (stereo unspecified) | u | u | n | 20.6µM | u | n
CCCCNC(=O)C1CCC(Cn2c(=O)c3sccc3n(Cc3ccccc3)c2=O)CC1 (stereo unspecified) | x | x | n | n | n | x
CC1(C)CN(c2cccc(C#N)c2)C1=O | n | n | n | u | n | n
CCOc1ccccc1/C=C/c1onc(C)c1S(=O)(=O)N1CCC(C(=O)N2CCCCC2)CC1 | x | x | n | 21µM | 16µM | x
CCOC(=O)CN1C(=O)N[C@@H](c2cccc(C(F)(F)F)c2)C(C(=O)OC)=C1C | n | x | n | n | n | x
CCOc1ccccc1CNC(=O)c1cc2c(=O)n(Cc3ccccc3)ccc2nc1C | x | x | n | 16µM | 18µM | x
C/C=C/C(=O)Nc1nnc(C2CCCCC2)s1 | -87.7 | n | n | n | u | n
CCOc1ccc(NC(=O)Nc2cccs2)cc1 | n | n | n | 18µM | 10µM | u
CCCn1c(NC(=S)Nc2ccccc2)nc2ccccc21 | n | 1µM | n | u | u | 1.1µM
Cn1nc(C(=O)OCC(=O)N2CCc3ccccc32)c2ccccc2c1=O | n | n | n | n | n | n
CC1c2ccccc2N(S(=O)(=O)c2ccccc2)C1C (stereo unspecified) | n | x | n | 23µM | u | x
Cc1ccc(-c2ccccc2NC(=O)C2C3C=CC(C3)C2C(=O)O)o1 (stereo unspecified) | n | 4.5µM | n | n | n | 4.5µM
Cc1nnc(N2CCN(c3ccccc3F)CC2)c2c1nnn2Cc1ccc(F)cc1 | x | x | n | u | u | x
O=c1c2ccccc2cnn1-c1nc2ccccc2[nH]1 | n | 0.45µM | n | 3.7µM | 4.1µM | 1.1µM
N/C(=N\OC(=O)c1ccc(Cl)c(Cl)c1)c1ccccn1 | n | u | n | n | n | u
CC(Cn1cccn1)NC(=O)N1CCN(Cc2cccnc2)CC1 (stereo unspecified) | x | x | n | x | x | x
CCC(=O)N1c2ccccc2CC1C(=O)NCCN1CCN(c2cccc(Cl)c2)CC1 (stereo unspecified) | x | x | n | u | 23µM | x
Cc1cc(Cl)c(S(=O)(=O)Nc2ccc3c(c2)OCCO3)cc1OCC(=O)NC1CCCCC1 | -53 | n | n | u | u | n
Cc1ccc(CSc2cn(CC(=O)N3CCCC3)c3ccccc23)cc1 | x | x | n | 16.4µM | 16.4µM | x
SMILES | IL-1B inflam inh | RORg inh | LDHA inh | DT40 TDP1 no CPT | TDP1 cell CPT | VP16 counter
COC(=O)CC(NC(=O)c1cccc(CS(C)(=O)=O)c1)c1ccc(F)cc1 (stereo unspecified) | x | x | n | x | x | x
O=C(c1ccccc1)c1ccc(C(=O)N2CCN(c3nc4ccc(F)cc4s3)CC2)cc1 | x | x | n | x | x | x
O=C(NCCOc1ccc(Cl)cc1)c1cccc(S(=O)(=O)N2CCCC2)c1 | n | x | n | u | u | x
Cn1cnc2c1c(=O)n(CCCSCc1ccccc1Br)c(=O)n2C | x | x | n | x | x | x
O=C(NCc1ccco1)c1c(Cl)cccc1Cl | n | x | n | n | n | x
Cc1c[n+](=O)c2ccccc2n1[O-] | x | x | n | x | x | x
Cc1ccccc1-c1nc(C#N)c(NCc2ccccc2Cl)o1 | x | x | n | x | x | x
CC(=O)c1ccc(-c2cnc3c(NC=O)cc(-c4ccc(S(C)(=O)=O)cc4)cn23)cc1 | n | x | n | 7.31µM | 8.2µM | x
O=c1cc2nc(-c3ccccc3F)nc(SCc3ccc(Br)cc3)n2[nH]1 | x | x | n | 11.6µM | 18.4µM | x
CC(C)Cn1cc(NC(=O)Nc2cccc(C(F)(F)F)c2)c2ccccc2c1=O | x | x | n | u | 20.6µM | x
COc1cc(/C=C(\C#N)c2nc3ccc(C)cc3[nH]2)ccc1OCc1ccc(C)cc1 | x | x | n | 8.2µM | 12µM | x
CCc1noc(C)c1C(=O)Nc1nnc(C2CCCCC2)s1 | x | 11.2µM | x | x | x | u
O=C(NC1CCCCC1)c1ccc2ncsc2c1 | x | x | n | x | x | x
CCOc1ccc(NS(=O)(=O)c2cnc(Cl)c(Cl)c2)cc1 | -99 | n | n | u | u | n
CCc1ccc(C(=O)NC(=S)Nc2ccc3c(c2)OCCO3)cc1 | n | 7.08µM | n | u | u | 7.08µM
COc1ccc(-c2cc(C(=O)Nc3cccnc3)c3ccccc3n2)cc1OC | n | n | n | 23µM | 23µM | n
Cc1cc(Nc2cccc(Cl)c2)nc2ccc(NC(=O)c3cncc(Br)c3)cc12 | x | x | n | 5.2µM | 4.6µM | x
Cc1ccc(OCC(=O)N(C)CC(=O)N(CC(C)C)c2c(N)n(CC(C)C)c(=O)[nH]c2=O)cc1C | x | x | n | x | x | x
Cc1ccc(CNC(=O)C2CCCCN2S(=O)(=O)c2ccc(F)cc2)cc1 (stereo unspecified) | x | x | n | 26µM | 13µM | x
C#C[C@]1(OC(C)=O)CC[C@H]2[C@@H]3CCC4=CC(=O)CC[C@@H]4[C@H]3CC[C@@]21C | x | u | x | 12µM | 8.4µM | n
COCCN(CCOC)CC(O)COc1ccc(C#N)cc1 (stereo unspecified) | x | x | n | x | x | x
CCCNC(=O)COC(=O)c1cc(Cl)c(OC)c(OC)c1 | x | x | n | x | x | x
CCOc1cc(N(CC)CC)ccc1/C=C(/C#N)c1nc2ccccc2[nH]1 | u | n | n | 10µM | 16µM | n
c1coc(-c2nc(-c3ccc4c(c3)OCCCO4)cs2)c1 | x | x | n | x | x | x
Cc1cccc(N=Nc2c(C)[nH]n(C(N)=S)c2=O)c1C | x | 0.4µM | x | x | x | 1.6µM
SMILES | IL-1B inflam inh | RORg inh | LDHA inh | DT40 TDP1 no CPT | TDP1 cell CPT | VP16 counter
COc1cc(OC)cc(C(=O)Nc2ccc3oc(-c4cc(OC)c(OC)c(OC)c4)nc3c2)c1 | x | x | n | x | x | x
CCN(CC)c1ccc(/C=C2\SC(N)=NC2=O)cc1 | n | n | n | n | n | n
Cc1ccc([C@H]2C[C@@H](n3cc(-c4ccc(F)cc4)nn3)[C@H](O)CN2Cc2cccs2)cc1 | n | x | n | u | n | x
O=S(=O)(c1ccccc1)c1nc(-c2cccs2)oc1N1CCCCC1 | x | x | n | u | 29.1µM | x
CNC(=S)NCCCc1ccccc1 | n | 16µM | n | n | n | u
Cc1ccccc1OCCN1CCC(Cc2ccccc2)CC1 | n | n | n | 21µM | u | n
Cn1c(=O)c2c(-c3ccccc3)n(Cc3cccnc3)cc2n(C)c1=O | n | n | n | n | n | n
COc1ccc(C(=O)NC(=S)Nc2ccccc2N2CCCCC2)cc1[N+](=O)[O-] | n | u | n | 6.51µM | 11.6µM | 1µM
Cc1cc(F)ccc1S(=O)(=O)Nc1ccc(N2CCCC2)c(F)c1 | x | x | n | x | x | x

Assay outcomes deposited in PubChem BioAssay by National Center for Advancing Translational Sciences (NCATS).
